B1: design_609_7ee6ce64-4629-41e8-bcb4-ba0da017284d_1124_dldesign_0_cycle1_af2pred (protein)
chain: MAEAFEFTAEGLRLLAEEKSPEEAEKYNELAEKFEELAERARTGTPEDAKAAREEGNKLVKENSELVFEAKEYKTEKDYEELK
B2: design_609_7ee6ce64-4629-41e8-bcb4-ba0da017284d_960_dldesign_0_cycle1_af2pred (protein)
chain: DEEAYKKAKERGKKLEEKAKASNAYSAAAYYEAAYESYLQAAKQVRPELAKELKKAAEEAKAKAEEKYAEVAA
B3: design_609_7ee6ce64-4629-41e8-bcb4-ba0da017284d_654_dldesign_0_cycle1_af2pred (protein)
chain: AAAEQAKLKAEAKALMAAMKAAGKAGDVAAVEAAAKAALAKAKELAKIDPALGSKLAAEIHETRAEALSTARKTREEKKKEEELKK
B4: design_609_7ee6ce64-4629-41e8-bcb4-ba0da017284d_143_dldesign_0_cycle1_af2pred (protein)
chain: EEEKKELLESESYAIQAAHAVAAKDPATAEEAKEAFEYVALVGVEKARELLEKAKTDAESLKAAVAEAKELAKEVKKKLE
B5: design_609_7ee6ce64-4629-41e8-bcb4-ba0da017284d_250_dldesign_0_cycle1_af2pred (protein)
chain: MEEVKKKAEKALKEAKAALKEAKALGNEEAIKAAEQAIKFAKKALEYAEKGDLNGAEAYLEAAKHALKVAKDAIKAAKKAA
B6: design_609_7ee6ce64-4629-41e8-bcb4-ba0da017284d_730_dldesign_0_cycle1_af2pred (protein)
chain: SEQAKEELEKQEKVKEVAKKVRKALKELEEAGDEEAKKEAEKLRKEASEARLLAADDPEKGLEEMKKVLEKAEKKLKEVKAKL
B7: design_609_7ee6ce64-4629-41e8-bcb4-ba0da017284d_1000_dldesign_0_cycle1_af2pred (protein)
chain: GKAIEAQKLVADAFAKYRKGKANPETYEEDKAEARELLREALELDFESAKETAKFLAELAKWQNPEAGKEFAALVEEVIAEVA
B8: design_609_7ee6ce64-4629-41e8-bcb4-ba0da017284d_478_dldesign_0_cycle1_af2pred (protein)
chain: DAVKKAAEEAAKEAAKHPKGEKIAKAIEKGAEVAIKNSDKSFSQAAGDGASTIISLLGKEAGVDAIEAQDYADYWLDLVEKNS
B9: design_609_7ee6ce64-4629-41e8-bcb4-ba0da017284d_665_dldesign_0_cycle1_af2pred (protein)
chain: MDEEKLKMAEEEMKEGEKYAKAAKAALKKGDAKKAATLASEALASYNAAAHLYELAGDKEKAKKALEEGKKVVEEVGAAVKA
B10: design_609_7ee6ce64-4629-41e8-bcb4-ba0da017284d_367_dldesign_0_cycle1_af2pred (protein)
chain: KRKEEQLEKLKKLAEELEKKAKEYEKDKNFKEVAKAYKEAAKKLKEAAKTGDSKVAHEARQKAAEAEWLEKKAK
B11: design_609_7ee6ce64-4629-41e8-bcb4-ba0da017284d_900_dldesign_0_cycle1_af2pred (protein)
chain: GKEMVDKYSKERKKIAEAAKLAKEGKENPETFEKKAEEALKIAEEAAKEGDEGIKFQAENLKAYIEKLRKEK
B12: design_609_7ee6ce64-4629-41e8-bcb4-ba0da017284d_830_dldesign_0_cycle1_af2pred (protein)
chain: MESLKETFEKMAKLVKKFAEYLEKLDPEAGKKTLEILKKGEEAKTPSEAISLVLRAAVYGAKELGKYDKELALEKLEKVFDL
B13: design_609_7ee6ce64-4629-41e8-bcb4-ba0da017284d_914_dldesign_0_cycle1_af2pred (protein)
chain: AEAEELVEKAEERYKKLKERAEKAIKEGNKNELLAVSEAAKHAAEQAEKLAPKTGEKGKEVAKKFKELSKKAEETAKK
B14: design_609_7ee6ce64-4629-41e8-bcb4-ba0da017284d_123_dldesign_0_cycle1_af2pred (protein)
chain: GAKAVAAAAHDGYQAIAEASKDAEELKKAEEAGLKAVEETGKATGDTATAKAAKERLKRYADRELKKSKKKEEEKKKKLLE
B15: design_609_7ee6ce64-4629-41e8-bcb4-ba0da017284d_962_dldesign_0_cycle1_af2pred (protein)
chain: AEAEVKAAIEELKAESEKIVEEAKKEMEKHKEDPKKVEEIRKEALKKIRELAKEVAEKTGDWKGASAVVHEAYEKLNEAYKEAIEKAK
B16: design_609_7ee6ce64-4629-41e8-bcb4-ba0da017284d_741_dldesign_0_cycle1_af2pred (protein)
chain: EKELAEEVIKKIKEKAEKAIKEGVSREEAEKVIKEIEELATKASWEAPEYAKELNRAAKEEKKKIKKAVEEREA
B17: design_609_7ee6ce64-4629-41e8-bcb4-ba0da017284d_985_dldesign_0_cycle1_af2pred (protein)
chain: SEEVLELGEREAERLKEAGASNRSIGLVLFLAEEAAEGNLEAAEGIFRAARREAEREKEKNPEVGELLEEALERLRKAAE
B18: design_609_7ee6ce64-4629-41e8-bcb4-ba0da017284d_1351_dldesign_0_cycle1_af2pred (protein)
chain: AAAAAAEAARAAAAAAAVAAAAEAKTAEVAKADPSAAPYYADAAGIVVDSAAAALAAAPGAEAAAIAARGVRTINRLAESTIEAIKRR
B19: design_609_7ee6ce64-4629-41e8-bcb4-ba0da017284d_297_dldesign_0_cycle1_af2pred (protein)
chain: SPEEMIKKGKELVEKRLEKAKKTAEEKTPEEAKREAEAAVAFAEGVAEALAKHPEAAAAGEALLKETKEEAEKIIKKAKE
B20: design_609_7ee6ce64-4629-41e8-bcb4-ba0da017284d_1084_dldesign_0_cycle1_af2pred (protein)
chain: SEKEKEEVLKEAKEVLEKAKKAAEELGDEEAVKRMERRLKRAEEGNLQDAEAALESGKHALENAKKKLKEKEKAA
B21: design_609_7ee6ce64-4629-41e8-bcb4-ba0da017284d_1121_dldesign_0_cycle1_af2pred (protein)
chain: SKEEAIKNIRELRRELREVAEEAMKEVSEEDAKKVRELASKASGKLAEERGLAVSKPELAEEALKNAKEIAEKAIEEVKKIAEKAKK
B22: design_609_7ee6ce64-4629-41e8-bcb4-ba0da017284d_1172_dldesign_0_cycle1_af2pred (protein)
chain: MEEVEAFKKEAQKKLDEAVEYALSISDIEKSKKVADLMSEMGKHYSEAYKAMESGEKLEEAKKNIEKAEEYYKKAKEIAEEDEKKKKE
B23: design_609_7ee6ce64-4629-41e8-bcb4-ba0da017284d_187_dldesign_0_cycle1_af2pred (protein)
chain: AEAEKAKAEEAAKVAEEKIKKVEKLDPKKAEELRKKLKEAMAKPDAYKAVAKVSHDAYEALAEAEWEKRK
B24: design_609_7ee6ce64-4629-41e8-bcb4-ba0da017284d_842_dldesign_0_cycle1_af2pred (protein)
chain: SMREEELEADRKKVDEGAKELKKLGEEAAKKAKTWEEFVKGHKELREKAKEVVDAALPEVKPYAEKAASKVVHDARQKGAENVQKQK
B25: design_609_7ee6ce64-4629-41e8-bcb4-ba0da017284d_738_dldesign_0_cycle1_af2pred (protein)
chain: MEEALARIDAALKRAKELAKEAEKAGDKKAAAEMESAIAFAEQQRENALKGSPEYAKKAAEAAEAYTDRKIKRAEEIRKKK
B26: design_609_7ee6ce64-4629-41e8-bcb4-ba0da017284d_287_dldesign_0_cycle1_af2pred (protein)
chain: MLKEEAKKVAEKGKKEGKYEEAIKELSEIAAKAYELAAEKLLDKETKEEGEKYREAARLARELGKELEKAA
B27: design_609_7ee6ce64-4629-41e8-bcb4-ba0da017284d_519_dldesign_0_cycle1_af2pred (protein)
chain: SEEAERELTLAKGYAELAKELAEQGPKAAKSAVKDAEKEAKEAEKIDPEVGKKAKELAEEAKKYVEEKEK
B28: design_609_7ee6ce64-4629-41e8-bcb4-ba0da017284d_1185_dldesign_0_cycle1_af2pred (protein)
chain: KSEESKKEAEAAAKAAGEAMAKATGDKATADALAKAMLDALKAGDEAAAVAKRNEAAAIALAADPALAMDVLAEGKAAIVYAKK
B29: design_609_7ee6ce64-4629-41e8-bcb4-ba0da017284d_1016_dldesign_0_cycle1_af2pred (protein)
chain: AAADAKAKFDVAFLAAELRASARAAAKANPAAAPAVVDAAAERLRAAGAAGTPEAAAYADAAIARERAWAAAAAAA
B30: design_609_7ee6ce64-4629-41e8-bcb4-ba0da017284d_1108_dldesign_0_cycle1_af2pred (protein)
chain: MQEAIDYVKKKGSELIDKLVDDLAAGEEKDDPKIAKEVLEKLEELEKEAKKLSEEAAEEAKKAIETAKRIASNA
B31: design_609_7ee6ce64-4629-41e8-bcb4-ba0da017284d_862_dldesign_0_cycle1_af2pred (protein)
chain: MEVAKLAHEALEAAAEGEAVAKNDPEKREKLRELARKAREAAKKGDVEEAKKLAKEVKKLAKALEKEKKEKEK
B32: design_609_7ee6ce64-4629-41e8-bcb4-ba0da017284d_829_dldesign_0_cycle1_af2pred (protein)
chain: LEEELKKAIEEAKKAVKELKEAAKKRPLTPEEIAKLVTKVSNELGKVRFLSAEALVNKKYEKVGEEGRKAAKEIREEAKEAIKLSKEK
B33: design_609_7ee6ce64-4629-41e8-bcb4-ba0da017284d_1105_dldesign_0_cycle1_af2pred (protein)
chain: DALKEAAEIAAKARELAAELDYLAKKSSPELGKKYAAYAERLRKAVRETRETGVEGAEKTRKELEEVEKEVKEL
B34: design_609_7ee6ce64-4629-41e8-bcb4-ba0da017284d_1088_dldesign_0_cycle1_af2pred (protein)
chain: NKSKEYSDAMKELVRAAKEAAAAADALGAAKGDPALAQAIKAELEKLVFEAADGDIETAKKLAEEAKKLKEAAEKALA
B35: design_609_7ee6ce64-4629-41e8-bcb4-ba0da017284d_1135_dldesign_0_cycle1_af2pred (protein)
chain: SAALEHLVESLIENSTKAAEEGTPEVAKLLNAAAAAAKAGDLETALKLADQALALSPPNINVTLARSDARNALELAKK
B36: design_609_7ee6ce64-4629-41e8-bcb4-ba0da017284d_739_dldesign_0_cycle1_af2pred (protein)
chain: SEASKAAAEAYEKLAETEYLAKKAKESNAEEAEKYAKEAKEAAKEAIEAAKKAAELAPEGAPLMKKVEEKAKKAAEEAEKYAKKKK
B37: design_609_7ee6ce64-4629-41e8-bcb4-ba0da017284d_401_dldesign_0_cycle1_af2pred (protein)
chain: AIEELIKKGKERGEKAAKRVKEGTMTPEAAKDIFKNIIKELAKAGGEEEGKKIALEGADLLAEADPEFGKKFKKEVEKE
B38: design_609_7ee6ce64-4629-41e8-bcb4-ba0da017284d_1161_dldesign_0_cycle1_af2pred (protein)
chain: GSEEARKLQEEFGEALRRFTAAGRRLVETGREVGERTGDPEIEERARRVAEEGNRRRLEALDAGDVEAILAVADELERATEELL

Each binder was assayed against VTCN1, Q7Z7D3.
VTCN1, Q7Z7D3, sequence (Q7Z7D3 whole entry): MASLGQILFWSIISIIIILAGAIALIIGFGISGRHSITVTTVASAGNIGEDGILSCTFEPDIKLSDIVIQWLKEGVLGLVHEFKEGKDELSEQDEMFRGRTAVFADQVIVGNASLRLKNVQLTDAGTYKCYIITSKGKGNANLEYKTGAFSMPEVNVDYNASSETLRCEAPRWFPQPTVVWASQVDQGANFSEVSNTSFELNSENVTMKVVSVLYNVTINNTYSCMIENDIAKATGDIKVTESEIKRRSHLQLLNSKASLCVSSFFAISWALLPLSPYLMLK

Binding in a display sort, inactive:
B1 not found, B2 not found, B3 not found, B4 not found, B5 not found, B6 not found, B7 not found, B8 not found, B9 not found, B10 not found, B11 not found, B12 not found, B13 not found, B14 not found, B15 not found, B16 not found, B17 not found, B18 not found, B19 not found, B20 not found, B21 not found, B22 not found, B23 not found, B24 not found, B25 not found, B26 not found, B27 not found, B28 not found, B29 not found, B30 not found, B31 not found, B32 not found, B33 not found, B34 not found, B35 not found, B36 not found, B37 not found, B38 not found
